# Only some compounds are listed: those with a hit (about 7.4% of all), similar ones and a draw of the others.
# HEK293 viab = counter-screen for SNCA expression inhibitors: cell viability. HEK-293-SNCA-luc viability, GF-AFC fluorescence, 24 h. Potency, µM (top dose mostly 57.1 µM), for the others: at the top dose activity change, negative = cytotoxicity, usual class: cytotoxic. actives 0.12% (n = 150,000);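 note: 0% = DMSO-treated cells and -100% = medium-only wells without cells; nearly all actives have a fitted effect of over 30% in size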
#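 HEK-293-SNCA-luc cells (1500/well) plated 24 h, then exposed 24 h to a dilution series; GF-AFC added 30 min at 37C, fluorescence 405/540 nm; normalised to medium-only and DMSO wells, Hill fit.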
# FLuc inh = inhibitors of firefly (Photinus pyralis) luciferase; purified P. pyralis luciferase, luminescence, biochemical; AID 1347043; Potency, µM (series often up to 115 µM), usual class: inhibitors; actives 2.5% (n = 76,000); note: % is set by controls: 0 for no effect and ±100 for the full control effect; nearly all actives have a fitted effect of over 65% in size
#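 Cell-free enzyme assay, 10nM P. pyralis luciferase, luciferin and ATP each at 10uM. Inhibition profiled over a 6-point titration, read as luminescence.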
# NIH3T3 tox = kills NIH 3T3 cells; NIH 3T3 viability, CellTiter-Glo ATP luminescence, 48-72 h; Potency, µM (doses to about 96.7 µM), inactives show top-dose activity change, negative = cytotoxicity, usual class: inhibitors; actives 4.3% (n = 94,000); AID 1345082; note: % is set by controls: 0 for no effect and ±100 for the full control effect; nearly all actives have a fitted effect of over 55% in size
#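 Cytotoxicity is measured as loss of cellular ATP: NIH 3T3 cells (400/well) are exposed to compound for 48 or 72 hr at 37 °C, then CellTiter-Glo luminescence is imaged after 10 min at room temperature.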
# NPR1 antag = antagonists of human natriuretic peptide receptor Npr1; P16066; HEK293 hNpr1 GloSensor cGMP, ANP-stimulated luminescence; Potency, µM (highest dose often 46.3 µM), inactives show top-dose activity change, negative = inhibition, usual class: inhibitors; actives 1.6% (n = 76,000); calls by dose curve; note: % is set by controls: 0 for no effect and ±100 for the full control effect; nearly all actives have a fitted effect of over 60% in size
#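 Compound pre-incubated 30 min at room temperature on GloSensor-loaded HEK293 cells stably carrying hNpr1 and the pGS-40F cGMP biosensor. Stimulation uses hNppA at 0.1 nM final; luminescence is taken at baseline and 20 min post-agonist.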
# SNCA expr inh = inhibitors of alpha-synuclein (SNCA) gene expression. HEK-293 SNCA-luciferase knock-in, luminescence, 24 h. Potency, µM (series often up to 57.2 µM), for the others: at the top dose activity change, negative = inhibition, most hits filed as inhibitors. actives 0.17% (n = 140,000);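 note: plate controls were DMSO cells for no effect and cell-free wells for full effect; nearly all actives have a fitted effect of over 45% in size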
# HEK cytotox = HEK 293 cell cytotoxicity | Potency, µM (series often up to 115 µM), for the others: top-dose activity change, negative = cytotoxicity, most hits filed as inhibitors | HEK 293 viability, ATP luminescence (CellTiter-Glo), 48-72 h | actives 6.6% (n = 94,000); note: % is set by controls: 0 for no effect and ±100 for the full control effect; nearly all actives have a fitted effect of over 60% in size
#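 HEK 293 cells seeded at 250 cells/well were exposed to compound for 48 or 72 hr at 37 degree Celsius. Viability taken as ATP content by CellTiter-Glo luminescence.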
# NPR1 antag cnf = hNpr1 antagonism, confirmation assay. shares compounds with NPR1 antag. HEK293 hNpr1 cGMP GloSensor luminescence, ANP-stimulated. Potency, µM (doses to about 57.6 µM), without a hit: at the top dose activity change, negative = inhibition, actives largely listed as inhibitors. actives 76% (n = 1,400); calls by dose curve; note: nearly all actives have a fitted effect of over 70% in size
# NPR2 antag = selectivity test of Npr1 antagonists against human Npr2 | AID 1347046 | actives 67% (n = 1,400) | HEK293 hNpr2 GloSensor cGMP luminescence, CNP-stimulated | Potency, µM (highest dose often 57.6 µM), without a hit: top-dose activity change, negative = inhibition, usual class: inhibitors | shares compounds with NPR1 antag; calls by dose curve; note: nearly all actives have a fitted effect of over 70% in size
# Target sequence (P20594 whole entry, looked up): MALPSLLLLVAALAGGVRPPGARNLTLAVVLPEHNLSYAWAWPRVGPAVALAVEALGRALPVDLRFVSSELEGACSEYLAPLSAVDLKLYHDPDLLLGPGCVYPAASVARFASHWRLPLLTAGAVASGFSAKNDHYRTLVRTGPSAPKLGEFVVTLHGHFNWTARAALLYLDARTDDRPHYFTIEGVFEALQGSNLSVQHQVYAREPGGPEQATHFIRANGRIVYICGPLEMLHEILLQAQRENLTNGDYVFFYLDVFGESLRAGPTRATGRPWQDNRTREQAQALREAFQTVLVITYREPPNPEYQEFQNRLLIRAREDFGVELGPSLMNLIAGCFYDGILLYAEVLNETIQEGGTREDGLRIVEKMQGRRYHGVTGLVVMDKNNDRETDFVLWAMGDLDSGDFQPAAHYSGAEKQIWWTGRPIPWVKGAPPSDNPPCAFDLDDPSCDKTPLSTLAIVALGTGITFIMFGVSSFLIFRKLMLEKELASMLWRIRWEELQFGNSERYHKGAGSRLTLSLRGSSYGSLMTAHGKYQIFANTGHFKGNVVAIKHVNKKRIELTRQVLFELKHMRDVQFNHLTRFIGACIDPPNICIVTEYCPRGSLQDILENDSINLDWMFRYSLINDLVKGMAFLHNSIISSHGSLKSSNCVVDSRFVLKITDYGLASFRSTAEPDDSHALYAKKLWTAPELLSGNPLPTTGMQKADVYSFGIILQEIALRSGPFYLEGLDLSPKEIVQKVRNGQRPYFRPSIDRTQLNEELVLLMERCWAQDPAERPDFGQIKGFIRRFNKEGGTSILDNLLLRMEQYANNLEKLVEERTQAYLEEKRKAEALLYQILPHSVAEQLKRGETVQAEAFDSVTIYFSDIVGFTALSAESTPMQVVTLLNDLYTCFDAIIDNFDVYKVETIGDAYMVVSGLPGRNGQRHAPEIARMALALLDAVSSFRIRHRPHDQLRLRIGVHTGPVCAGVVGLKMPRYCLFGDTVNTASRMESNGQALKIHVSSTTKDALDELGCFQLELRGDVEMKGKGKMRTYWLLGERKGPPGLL
# FLuc inh counter = counter-screen for Npr1 antagonists: firefly luciferase inhibitors | shares compounds with NPR1 antag | purified FLuc enzyme, luminescence, Km substrate | Potency, µM (titrated, usually from 57.6 µM), for inactives: top-dose activity change, negative = inhibition, hits mostly inhibitors | actives 0.7% (n = 1,400); note: series mostly up to about 58 µM; 0% is about no effect
# GloSensor cGMP = reduces cGMP signal in GloSensor control cells. Potency, µM (top dose mostly 57.6 µM), for inactives: at the top dose activity change, negative = inhibition, most hits filed as inhibitors. shares compounds with NPR1 antag. AID 1347051. HEK293 GloSensor cGMP, SNP-stimulated, luminescence. actives 69% (n = 1,400); calls by dose curve; note: % is set by controls: 0 for no effect and ±100 for the full control effect; nearly all actives have a fitted effect of over 70% in size
# An asterisk follows results filed as active; i = inactive; ? = inconclusive; nt = no result given; [ ] = dose if it differs, or a comment. Unless noted, calls come from the whole dose curve; as a rule, active = well fitted curve in the direction sought with a large enough effect; inconclusive = small, poorly fitted or top-dose-only effect, or another doubt; inactive = no such curve, though single readings can be large; an effect the other way counts as inactive or inconclusive. Potency is the fitted concentration of half-maximal effect.
SMILES,HEK293 viab,FLuc inh,NIH3T3 tox,NPR1 antag,SNCA expr inh,HEK cytotox,NPR1 antag cnf,NPR2 antag,FLuc inh counter,GloSensor cGMP
Cc1nn2c(c1-c1ccccc1OCc1ccccc1)N(C(=O)Cc1ccc3c(c1)OCO3)CCC2,-12%,i,13µM*,8.9µM*,-18%,79µM*,11µM*,6.1µM*,1%,-1%
COc1ccc(-c2noc(CC3CCN(C(=O)c4cc(F)cc(F)c4)CC3)n2)cc1,-16%,i,?,6.3µM*,-5%,?,5.4µM*,6.1µM*,2%,5.4µM*
Cc1ccc(OCC(=O)N2CCC(Cc3nc(-c4ccccc4)no3)CC2)cc1,-23%,i,?,13µM*,-7%,40µM*,15µM*,15µM*,26%,12µM*
COc1ncccc1CN1CCC2(CC1)OC(=O)N(Cc1ccc(O)cc1)C2(C)c1ccccc1 (stereo not given),0%,i,?,-26%,3%,?,-29%,?,1%,-2%
COc1ccc(-c2noc(CC3CCN(C(=O)COc4ccc(C)cc4)CC3)n2)cc1,-23%,i,?,6.3µM*,26%,?,7.7µM*,8.6µM*,-12%,8.6µM*
COc1cccc(CC(=O)N2CCCN(c3cc(-c4ccc(Br)cc4)[nH]n3)CC2)c1,-28%,i,35µM*,11µM*,?,45µM*,24µM*,24µM*,-1%,22µM*
CCOCCNC(=O)CNC(=O)c1ccc(-c2cccc(C(F)(F)F)c2)cc1,-6%[12.5 µM],nt,?,nt,69%,?,nt,nt,nt,nt
FC(F)(F)c1cccc2c(N3CCOC(C(F)(F)F)C3)ccnc12 (stereo not given),-1%,i,-46%,10µM*,-9%,?,24µM*,?,4%,19µM*
COc1ccc(CCNC(=O)C2CCc3nnc(CNC(C)=O)n32)cc1 (stereo not given),5%,nt,-20%,nt,-3%,-12%,nt,nt,nt,nt
Cc1nn2c(c1-c1ccccc1OCc1ccccc1)N(C(=O)COc1ccccc1)CCC2,-5%,i,11µM*,?,-16%,40µM*,17µM*,12µM*,-1%,-21%
COc1ccc(C(=O)N2CCN(C(=O)c3nnn4c3COC(c3ccc(Cl)cc3)C4)CC2)cc1F (stereo not given),-4%,i,-31%,?,18%,?,24µM*,27µM*,1%,22µM*
CCn1nccc1C(=O)N1CCC(N2C(=O)[C@H]3CN(Cc4ccccc4)C[C@H]3C2=O)CC1,15%,nt,-26%,nt,9%,-27%,nt,nt,nt,nt
CCCCCNC(=O)c1ccccc1-c1ccc(OC)nn1,nt,nt,-18%[138 µM],nt,nt,-16%[172 µM],nt,nt,nt,nt
O=C(c1ccc(Cl)cc1Cl)N1CCN(c2cc(-c3cccs3)[nH]n2)CC1,4%,i,8.9µM*,10µM*,6%,45µM*,24µM*,19µM*,1%,22µM*
Cc1ccc(N2C(=O)c3n[nH]c(C)c3C2c2ccccc2Cl)cc1 (stereo not given),-18%,nt,nt,nt,3%,nt,nt,nt,nt,nt
CC(C)CN(CC1CN(C(=O)c2ccccc2)CCO1)C(=O)c1cccc2ccccc12 (stereo not given),7%,i,?,-3%,-13%,?,nt,nt,nt,nt
COc1ccc(-c2nc(CC3CCN(C(=O)c4n[nH]c(=O)c5ccccc45)C3)no2)cc1 (stereo not given),?,i,?,10µM*,-29%,32µM*,12µM*,11µM*,0%,8.6µM*
CC(C)NC(=O)c1ccc2nnc(-c3ccc(Cl)cc3)n2c1,-4%[87.6 µM],nt,-9%[138 µM],nt,-5%[87.6 µM],4%[172 µM],nt,nt,nt,nt
CCCCNC(=O)c1cccc(-c2cc(N3CCN(C)CC3)nc(N)n2)c1,-7%,i,-8%,?,?,?,?,-28%,1%,?
O=S(=O)(c1ccccc1)N1CCCC(OCc2noc(C3CCOCC3)n2)C1 (stereo not given),10%,nt,-30%,nt,-28%,-25%,nt,nt,nt,nt
O=C(NC1CC1)C1(F)CCN(S(=O)(=O)c2ccccc2)CC1,5%,nt,-31%,nt,-4%,?,nt,nt,nt,nt
O=C(c1ccc(OC(F)(F)F)cc1)N1CCN(c2cc(-c3ccc(Cl)cc3)[nH]n2)CC1,-9%,i,18µM*,11µM*,-13%,32µM*,19µM*,22µM*,3%,19µM*
Cn1nc(-c2ccncc2)cc1NC(=O)C1CCCC1,-6%[87.6 µM],nt,-15%[138 µM],nt,-7%[87.6 µM],-30%[172 µM],nt,nt,nt,nt
CC1=C[C@@H](CN(C)CCc2ccccn2)[C@H](C(C)C)C[C@H]1Cc1nnc(-c2ccccc2)o1,?,i,?,-19%,-28%,?,nt,nt,nt,nt
CC1CCC2(CC1)OCC(C(=O)NCc1ccccc1F)N2C(=O)c1ccc(F)cc1 (stereo not given),3%,i,-24%,-12%,-4%,-30%,nt,nt,nt,nt
SMILES,HEK293 viab,FLuc inh,NIH3T3 tox,NPR1 antag,SNCA expr inh,HEK cytotox,NPR1 antag cnf,NPR2 antag,FLuc inh counter,GloSensor cGMP
CC(C)NC(=O)N1C2CCC1CN(c1ccc(C(F)(F)F)cc1)C2,4%,nt,?,nt,?,?,21µM*,19µM*,0%,15µM*
O=C(NCc1cccs1)C1CCCN1Cc1ccc(-c2cncnc2)cc1 (stereo not given),-4%,nt,?,nt,-11%,?,nt,nt,nt,nt
Cc1noc(C)c1CN1CCc2nc(C(=O)Nc3cccc(C(F)(F)F)c3)oc2CC1,-28%[87.6 µM],i,?,32µM*,-13%[87.6 µM],?,28µM*,31µM*,-11%[86.2 µM],20µM*
CC1(NC(=O)C2CC2)CN(c2ccc(Oc3ccccc3)cc2)C1,-10%[87.6 µM],i,-28%[138 µM],20µM*,-17%[87.6 µM],?,18µM*,22µM*,-1%[86.2 µM],16µM*
COc1ccc(C(=O)N2CCC(C(=O)N3CCC(c4nc5ncccc5[nH]4)CC3)CC2)cc1,-1%,nt,-6%,nt,-4%,i,nt,nt,nt,nt
OCCN1CCN(c2ncnc3c2cnn3-c2cccc(Cl)c2)CC1,-6%,nt,nt,nt,141%,nt,nt,nt,nt,nt
